p53 reactivation = restores transcriptional activity of mutant p53; H1299 p53-A138V BP100-luciferase reporter, luminescence, 24 h; Potency, µM (top dose mostly 92.2 µM), actives largely listed as activators; hit rate 0.063% among 320,000; note: nearly all actives have a fitted effect of over 45% in size
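p53-null H1299 cells stably carrying temperature-sensitive p53-A138V and a BP100-luciferase reporter were pinned with compounds (4-point, 1:5 series) and held 24 hrs at 37 deg C. Luminescence was read 10 min after detection reagent.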
NPC1 promoter act = NPC1 promoter activation. Huh7 NPC1 promoter luciferase reporter, 24 h. Potency, µM (titrated, usually from 9.22 µM), actives largely listed as activators. hit rate 2.4% among 320,000; note: nearly all actives have a fitted effect of over 60% in size
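NPC1 promoter–luciferase Huh7 cells; 24 h compound; luminescence.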
ELG1 genotoxic = inducers of genotoxicity in HEK293T ELG1-luciferase cells | hit rate 1.3% among 330,000 | HEK293T ELG1-luciferase reporter, luminescence, 16 h | AID 504466 | Potency, µM (titrated, usually from 46 µM), usual class: activators; note: nearly all actives have a fitted effect of over 60% in size
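DMSO vehicle served as control against compound-treated ELG1-luciferase HEK293T cells; exposure lasted 16 hr at 37 °C and 5% CO2, followed by ONE-Glo luminescence detection after 30 min.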
Rab9 prom act = activates the Rab9 promoter. Huh7 Rab9 promoter-luciferase reporter, luminescence, 24 h. Potency, µM (doses to about 9.22 µM), actives largely listed as activators. hit rate 2.8% among 320,000; note: nearly all actives have a fitted effect of over 60% in size
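Luminescence read-out: Huh7 cells stably expressing Rab9-luciferase, treated 24 h with compound at 37 °C, then lysed with luciferase reagent for 10 min at ambient before reading.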
SMN2 splice up = increases expression of the SMN2 splice variant; Potency, µM (top dose mostly 46.1 µM), usual class: activators; AID 1458; hit rate 2.8% among 210,000; HEK293 SMN2-luciferase splicing reporter, luminescence, 30-36 h; note: nearly all actives have a fitted effect of over 55% in size
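HEK293 cells carry an SMN2 minigene-luciferase reporter in which exon 7 inclusion puts luciferase in frame. Cells were seeded at 2000 cells/well, attached for 10-12 hours, then exposed to compounds for 30-36 hours at 37C before ONE-Glo luminescence.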
FLuc counter = inhibits or activates purified firefly luciferase, miR-21 counter-screen | hit rate 6.9% among 360,000 | AID 588342 | purified FLuc, Km substrates, luminescence inhibition | Potency, µM (highest dose often 57.5 µM), most hits filed as inhibitors; note: nearly all actives have a fitted effect of over 55% in size
Target sequence (P08659 whole entry, looked up): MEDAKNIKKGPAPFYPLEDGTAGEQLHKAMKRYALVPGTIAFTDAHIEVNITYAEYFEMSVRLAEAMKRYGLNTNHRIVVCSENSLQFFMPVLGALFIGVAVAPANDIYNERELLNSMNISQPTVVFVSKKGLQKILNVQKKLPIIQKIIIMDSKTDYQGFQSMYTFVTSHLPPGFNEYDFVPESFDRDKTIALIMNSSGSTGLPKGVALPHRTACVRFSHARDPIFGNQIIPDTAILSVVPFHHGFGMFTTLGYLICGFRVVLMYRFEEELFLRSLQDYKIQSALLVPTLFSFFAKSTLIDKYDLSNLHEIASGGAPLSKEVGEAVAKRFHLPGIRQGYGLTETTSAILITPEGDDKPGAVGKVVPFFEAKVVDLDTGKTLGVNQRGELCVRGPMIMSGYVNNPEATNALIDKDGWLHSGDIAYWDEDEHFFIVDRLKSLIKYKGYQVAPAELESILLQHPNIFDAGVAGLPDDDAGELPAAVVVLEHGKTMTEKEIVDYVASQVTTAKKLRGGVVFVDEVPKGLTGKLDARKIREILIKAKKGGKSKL
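Purified P. pyralis luciferase (10nM final) with 10uM D-luciferin and 10uM ATP (Km levels) in 50mM Tris acetate pH 7.5, 10mM Mg acetate, 0.01% Tween-20, 0.05% BSA; qHTS 6-point titration, ~60 µM downward; luminescence read.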
Hits are given with their value; 0 = inactive; ? = inconclusive; - = no result given; [ ] = another dose, or the depositor's remark. An excerpt weighted towards active compounds, which were near 7.4% of everything screened. Calls come from the whole dose curve; as a rule, active = well fitted curve in the direction sought with a large enough effect; inconclusive = small, poorly fitted or top-dose-only effect, or another doubt; inactive = no such curve, though single readings can be large; an effect the other way counts as inactive or inconclusive.

SMILES	p53 reactivation	NPC1 promoter act	ELG1 genotoxic	Rab9 prom act	SMN2 splice up	FLuc counter
CN(C)S(=O)(=O)c1ccc(C(=O)Nc2cc3c(cc2C(=O)O)OCCCO3)cc1	0	0	0	0	-	15.1µM
O=C(O)c1cc(-c2ccc3cc4c(cc3c2)OCO4)nc2ccccc12	-	-	-	-	3.5µM	-
Cc1ccc(C(=O)COC(=O)c2n[nH]c(=O)c3ccccc23)cc1	0	0	0	0	0	6.01µM
Cc1ccccc1NC(=O)Cn1nnc(-c2ccc(N3CCOCC3)cc2)n1	0	0	0	0	0	?
NC(=O)c1ccsc1NC(=O)COC(=O)c1cc(Cl)ccc1O	0	0	0	0	-	4.26µM
O=C(Nc1ccc2ccccc2c1)c1ccccc1F	-	0.5µM	2.6µM	0.63µM	-	1.3µM
C=CCN(CC=C)CCOc1ccc(C)cc1[N+](=O)[O-]	0	0	0	0	0	23.9µM
COCC1CCN(C(=O)c2cc(COc3ccc(C)c(C)c3)on2)C1 (centres undefined)	0	0	0	0	-	0
O=C1c2cccc3cccc(c23)C(=O)N1Cc1ccco1	0	0	0	0	0	0
Cc1cc(C)nc(NC(=O)c2cc(-c3ccc4c(c3)OCO4)nc3ccccc23)c1	-	0	0	0	-	?
O=[N+]([O-])c1ccc(Cl)c(C[n+]2cccc3ccccc32)c1	0	0	0	0	-	0
Cc1nc(NCc2ccco2)c2c(C)c(C)sc2n1	0	0	0	0	3.16µM	0
CC(C)(C)c1ccc(OCCC(=O)Nc2ccc(N3CCOCC3)cc2N2CCOCC2)cc1	0	0	0	0	-	?
CN(C)c1ccc(-c2nnn(CC(=O)Nc3ccccc3N3CCOCC3)n2)cc1	0	0	0	0	0	27µM
O=C(Nc1ccc(N2CCOCC2)cc1)c1cn2ccccc2n1	0	?	0	?	?	1.69µM
Cc1ccc(C(=O)NCc2cccnc2)o1	0	0	0	0	-	0
COC1CC(O[C@H]2/C(C)=C/CC3CC(C[C@]4(CCC(C)C(C5CCCCC5)O4)O3)OC(=O)[C@H]3C=C(C)/C(=N/O)C4OC/C(=C\C=C\[C@@H]2C)[C@@]43O)OC(C)C1O (some centres undefined)	-	-	-	-	0	-
CC(C)(C=O)C1=CC(=O)c2ccccc2C1=O	0	0	0	0	0	?
CC(C)OC(=O)CC(=O)CSc1nc2c(cc1C#N)CCC2	0	0	0	0	0	19µM
CC(=O)Nc1cccc(C(=O)/C=C/c2ccc(/C=C/C(=O)c3cccc(NC(C)=O)c3)cc2)c1	0	0	0	0	0	0
CCCc1nn(C)c(C(=O)Nc2cccc(CC)c2)c1Cl	?	?	0	?	?	17µM
COc1ccc2c(c1OC)C(=O)OC2Nc1nc(-c2cc3ccccc3oc2=O)cs1 (centres undefined)	?	0.89µM	?	0.45µM	2.2µM	8.5µM
NC(=O)c1ccccc1NC(=O)Nc1cccc2ccccc12	0	0	0	0	0	0
CC1=C(C(=O)Nc2ccccc2C(=O)NC2CCC(C)CC2)SCCO1 (centres undefined)	0	?	0	0	-	0
COc1cc(C(=O)N/N=C/c2ccc(OC(=O)c3cccc(C)c3)cc2)ccc1O	0	0	0	0	-	?
SMILES	p53 reactivation	NPC1 promoter act	ELG1 genotoxic	Rab9 prom act	SMN2 splice up	FLuc counter
O=C(Nc1ccc2oc(-c3cccnc3)nc2c1)c1ccccc1F	-	-	-	-	0	?
O=C(Oc1ccc2ccccc2c1)C1CCC1	-	0	0	0	-	23.9µM
CCOc1ccc(S(=O)(=O)c2cc3cccc(OCC)c3oc2=O)cc1	-	-	-	-	0	0
COc1cccc(NC(=O)CN(CCc2ccccc2)S(=O)(=O)c2ccc(Cl)cc2)c1	-	-	-	-	0	0
COc1ccc(NC(=O)c2oc3ccccc3c2NC(=O)Cc2coc3ccc(C)cc23)cc1	-	-	-	-	0	0
CCCCOC(=O)Nc1nnc(CC)s1	?	0	14.6µM	?	0	?
CCn1c(=O)n(CC)c2cc(N3CCCC3)c(NC(=O)Nc3cc(C)cc(C)c3)cc21	-	-	-	-	-	0
COc1ccc(C2CC(C)(c3ccc(OC)cc3OC)Nc3ccccc3N2)c(OC)c1 (centres undefined)	0	2.82µM	8.2µM	1.12µM	-	7.57µM
COc1ccc(NC(=O)NCCC2=CCCCC2)cc1	0	4µM	?	2.8µM	13µM	?
CCn1cc(C(=O)OCC(=O)c2cc(C)n(-c3ccccc3F)c2C)c(=O)c2ccc(C)nc21	0	0	0	0	0	?
O=C(NCC(c1cccs1)S(=O)(=O)c1cccs1)c1cccc(F)c1 (centres undefined)	-	-	-	-	-	0
CC(=O)c1sc(NC(=O)c2ccc(F)cc2)nc1-c1ccccc1	0	?	?	0	?	?
COc1ccc2c(c1)CC/C2=N\NC(=O)c1ccccc1	?	?	?	?	15.8µM	12µM
COc1ccccc1NC(=O)COc1ccccc1	0	0	?	0	0	?
CC(=O)c1c(C)[nH]c(C(=O)Nc2ccc(C)c(C)c2)c1C	0	?	10.3µM	1.41µM	-	10.7µM
CCCCN(C)CCNC(=O)C1CCN(c2nc3ccc(CC)cc3s2)CC1	-	-	-	-	0	12µM
Cc1cc(C(=O)N/N=C/c2c[nH]c3ccccc23)cs1	?	0	0	0	?	15.1µM
O=S(=O)(Nc1cccc(-c2ccc3nncn3n2)c1)c1cccc(F)c1	0	0	0	0	-	0
COc1ccc(OCc2cc(C(=O)N3CCCCCC3)no2)c(Cl)c1	?	?	?	?	-	19µM
Cn1ncc(Br)c1NC(=O)Nc1ccc(Cl)cc1	0	0	0	0	-	0
CCNS(=O)(=O)c1ccc2nc(NC(=O)c3cccnc3)sc2c1	0	0	0	?	0	21µM
COc1ccc(CCNC(=O)CCn2c(=O)c3ccccc3n(CC(=O)Nc3cccc(C)c3)c2=O)cc1OC	-	-	-	-	0	0
COc1ccccc1N1Cc2ccc(OC)c(OC)c2C1=O	0	0	0	0	-	0
O=C(Nc1ccccc1)N1CCc2ccccc21	?	1.58µM	9.2µM	1µM	14.1µM	21.3µM
Cc1cc(/C=C2/C(=O)N(C)C(=S)N2C)c(C)n1C1CC1	?	2.8µM	18µM	2µM	13µM	3µM
CSc1ccccc1NC(=O)COc1ccc(Cl)cc1	0	0	0	0	0	?
CCCCOc1ccc(C(=O)N/C(=C/C=C/c2ccccc2)C(=O)NC)cc1	0	0	0	0	0	17µM
COc1cc(OC)cc(-c2nnc(SCc3ccc(C(=O)O)cc3)o2)c1	0	0	0	0	-	0
Cc1ccc(-c2cc(-c3ccc(F)cc3)n[nH]2)c(O)c1	?	?	?	4µM	-	4.3µM
